# Measurements published in publication PMC5540273 (PLoS ONE, 2017).
# System: TGFBR1
# Conditions: concentration: 1 μM, replicates: in singlicate; n = 1
# 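Also: KINOMEscan kinase panel screen.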
row,SMILES,%Inh [%]
1,CCn1c(-c2nonc2N)nc2c(-c3ccccc3)ncc(OCCCN)c21.O=C(O)C(F)(F)F.O=C(O)C(F)(F)F [GSK260205],76
2,Cc1ccc(-c2ccc3occ(-c4ccc(S(C)=O)cc4)c3c2)nn1 (stereo not shown),0
3,Cn1cc(-c2ccc3c(c2)CCN3C(=O)Cc2cc(F)cc(F)c2F)c2c(N)ncnc21 [GSK2634140],10
4,COc1ccc(C)c(Nc2ccnc(Nc3ccc(-c4cnc[nH]4)cc3)n2)c1.Cl [GW784041],39
5,c1ccc(Oc2ccc(Nc3ccnc4cc(-c5ccc(CN6CCCCC6)o5)ccc34)cc2)nc1 [GW567143],0
6,CN(c1ccc(F)c(NC(=O)c2cccc(OC(C)(C)C#N)c2Cl)c1)c1ccc2nc(NC(=O)C3CC3)sc2n1,3
7,COc1cc(Nc2nccc(N3CCC(NS(=O)(=O)c4ccc(NC(C)=O)cc4)CC3)n2)cc(OC)c1OC [GSK1379825],61
8,Cc1ccc(C)c(NC(=O)Nc2ccc(C)c(-c3ccc(C(=O)Nc4ccncc4)cc3)c2)c1 [GSK1398473],11
9,CCNc1nccc(-c2c(-c3ccc(F)cc3)ncn2C2CCN(C)CC2)n1,0
10,Cc1ccc(NC(=O)c2cccc(N3CCCCC3)c2)cc1-c1ccc(C(=O)NCC2CC2)cc1 [GSK1917008],24
11,Cl.Cl.NCC(NC(=O)c1cc(-c2cccnc2)c(-c2ccnc3[nH]ccc23)s1)c1ccccc1 (stereo not shown) [GSK1323434],22
12,COc1cccc(-c2nc(-c3ccccc3)[nH]c2-c2ccncc2)c1 [SB-610250],17
13,Cn1cc(-c2cnc(N)c3c(-c4ccc5c(c4)CCN5C(=O)Cc4ccccc4)csc23)cn1 [GSK2593074],6
14,CN(C)CCNS(=O)(=O)c1ccc(-c2ccnc3[nH]ccc23)cc1 [GSK977620],0
15,O=C(Nc1n[nH]c2nc(-c3cccc(O)c3)ccc12)C1CC1 [SB-711805],4
16,Nc1cccc(-c2ccc3c(N)n[nH]c3c2)c1 [GSK2193613],0
17,Cl.O=C(Nc1ccc(Oc2ccc3[nH]c(NC(=O)c4ccco4)nc3c2)cc1)Nc1cc(C(F)(F)F)ccc1F [GW683134],0
18,COc1cccc2c(-c3ccncc3)c(-c3ccc(F)cc3)nn12 [GW468513],65
19,COc1cc(Nc2ccnc3cc(-c4ccncc4)ccc23)cc(OC)c1OC.Cl [GW494610],63

row,SMILES,%Inh [%]
1,O=C(O)C(F)(F)F.O=c1[nH]ccc2nc(N[C@@H]3CCNC3)nc(Nc3ccc4c(c3)S(=O)(=O)CC4)c12 [GSK2181306],0
2,Cl.N#CCc1ccc(Nc2nccc(Nc3ccc(Oc4ccccc4)cc3)n2)cc1 [GW639905],0
3,Cc1ccc(O)cc1Nc1ccnc2cc(-c3ccc(CN4CCCCC4)o3)ccc12 [GW557777],47
4,Cl.Cl.NC(CNC(=O)c1cc(Br)c(-c2ccnc3[nH]ccc23)s1)c1ccccc1 (stereo not shown) [GSK1322949],10
5,CN(c1ccc2c(c1)nc(NCc1ccccc1)n2C)c1ccnc(Nc2ccc(CS(C)(=O)=O)cc2)n1.Cl [GW811603],30
6,Cc1ccc(O)cc1Nc1ccnc2ccc(C(C)(C)C)cc12 [GW856805],8
7,COC(=O)Nc1nc2ccc(Oc3ccc(NC(=O)Nc4cc(C(F)(F)F)ccc4F)cc3)cc2[nH]1.Cl [GW654607],0
8,Cn1cc(-c2ccc3c(c2)CCN3C(=O)Cc2cc(F)cc(C(F)(F)F)c2)c2c(N)ncnc21 [GSK2635225],0
9,COc1cccc(CC(=O)N2CCc3cc(-c4cn(C)c5ncnc(N)c45)ccc32)c1 [GSK2608899],0
10,N#Cc1cnc2cc(-c3cnc(CNCCN4CCOCC4)s3)ccc2c1Nc1ccc(Oc2ccccc2)cc1 [GW664114],6
11,O=C(Nc1n[nH]c2cc(-c3cccs3)ccc12)C1CC1 [SB-731284],0
12,CN(C)CCOc1ccc(-c2cc(-c3ccc(Cl)c(O)c3)c(-c3ccncc3)[nH]2)cc1.Cl.Cl [SB-684387],54
13,Cc1cccc(Nc2nc(NCCN)ncc2C(N)=O)c1 [GSK1292139],0
14,COC(=O)Nc1nc2cc(Oc3ccc(NC(=O)Nc4cccc(SC)c4)cc3)ccc2[nH]1.Cl [GW697999],25
15,Nc1ncnc2scc(-c3ccc(NC(=O)Cc4cc(F)ccc4F)cc3)c12.O=C(O)C(F)(F)F [SB-731254-M],4
16,CC(C)c1nc(-c2ccc(F)c(NS(=O)(=O)c3c(F)cccc3F)c2)c(-c2ccnc(Nc3ccc(N4CCOCC4)nc3)n2)s1 [GSK1804250],90.8
17,NCCC(NC(=O)c1cc(Br)c(-c2ccnc3[nH]ccc23)s1)c1ccccc1.O=C(O)C(F)(F)F.O=C(O)C(F)(F)F (stereo not shown) [GSK1307810],3
18,COc1ccc(NC(=O)c2ccoc2)cc1-c1ccc(C(=O)NCC2CC2)cc1 [GW810437],37
